Here are results for twelve compounds from PubChem BioAssay (Tox21).

A number with no mark means an inactive call. Inconclusive results are not listed. The source made the active and inactive calls. Unless noted, the call rests on the fitted dose curve; in most records, active means well fitted curve in the direction sought with a large enough effect in the repeat runs; inconclusive means weak or mixed curves; inactive means no such curve, though single readings can be large; an effect the other way counts as inactive or inconclusive.

Test [1] is described as follows: A CellTox Green Cytotoxicity Assay to monitor cytotoxicity in HEK293 cells - 8 hour (AID 1224884). Further: nearly all actives have a fitted effect of over 35% in size. In outline:
(§1)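 Homogeneous no-lysis format: HEK293 cell suspension mixed with CellTox Green reagent, seeded, incubated 5 h at 37 C/5% CO2, then dosed by pintool with compound in DMSO.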

Test [2] is described as follows: qHTS RealTime-Glo MT Cell Viability Assay in HepG2 cells - 16 hour (AID 1224885). Further: nearly all actives have a fitted effect of over 50% in size. In outline:
(§2)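 HepG2 suspension premixed with RealTime-Glo reagents is plated at 600 cells per well and left 5 h at 37 C/5% CO2. Compounds in DMSO then go in, and bioluminescence reflecting viable cell number is recorded over 40 h.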

Test [3] can be described thus: qHTS RealTime-Glo MT Cell Viability Assay in HEK293 cells - 24 hour (AID 1224886). Further: top concentration of the series differs between compounds; nearly all actives have a fitted effect of over 50% in size. In outline: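 Reads taken at 0, 8, 16, 24, 32 and 40 h from the same wells. HEK293 cells (600/well) carried RealTime-Glo reagents from seeding, with compound added after a 5 h settle at 37 C.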
(In general: In qHTS, concentration-response curves come from the screen itself.)

Test [4] can be described thus: qHTS RealTime-Glo MT Cell Viability Assay in HEK293 cells - 8 hour (AID 1224887). Further: top concentration of the series differs between compounds; nearly all actives have a fitted effect of over 50% in size. The essentials: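 Measured as luminescence from the same continuously cultured HEK293 wells at successive time points (0, 8, 16, 24, 32, 40 h) after compound addition. Reagent present from seeding; dosing at 5 h; incubation 37 C.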
Test [5] in a line: A CellTox Green Cytotoxicity Assay to monitor cytotoxicity in HEK293 cells - 16 hour (AID 1224888). Further: nearly all actives have a fitted effect of over 35% in size. In outline:
as §1

A short description of test [6]: qHTS RealTime-Glo MT Cell Viability Assay in HepG2 cells - 0 hour (AID 1224889). Further: nearly all actives have a fitted effect of over 50% in size. In outline: as §2
Test [7] can be described thus: qHTS assay to identify small molecule antagonists of the estrogen receptor alpha (ER-alpha) signaling pathway using the BG1 cell line in the presence of 0.1 nM 17-beta-estradiol - cell viability counter screen (AID 1259241). Further: nearly all actives have a fitted effect of over 40% in size. In outline: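 Cells were plated and left 24 hr, compounds in DMSO were pinned in, 17beta-estradiol was added to 0.1 nM final, and after 22 hr CellTiter-Fluor reagent was added for 30 min before fluorescence was read.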

The nature of test [8]: qHTS assay to identify small molecule antagonists of the androgen receptor (AR) signaling pathway using the MDA cell line in the presence of 0.5 nM R1881 - cell viability counter screen (AID 1259242). Further: nearly all actives have a fitted effect of over 45% in size. The essentials:
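Human breast carcinoma MDA-kb2 cells, cultured without CO2, receive compounds alongside 0.5 nM (final) R1881 agonist. After 16 hr at 37C, viability is taken as live-cell protease signal.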

The target of test [9] is Androgen receptor (Homo sapiens) (UniProt P10275). The experiment in a line: qHTS assay to identify small molecule antagonists of the androgen receptor (AR) signaling pathway using the MDA cell line in the presence of 0.5 nM R1881 (AID 1259243). Further: nearly all actives have a fitted effect of over 50% in size. Further: potency means the concentration at half of the fitted maximal effect. In outline: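 Cells: MDA-kb2 (MMTV-luc). Stimulus: 0.5 nM R1881. Time: 16 hr, 37C, no CO2. Detection: ONE-Glo luminescence after 30 min at RT.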
Sequence of Androgen receptor (Homo sapiens) (P10275 whole entry, looked up): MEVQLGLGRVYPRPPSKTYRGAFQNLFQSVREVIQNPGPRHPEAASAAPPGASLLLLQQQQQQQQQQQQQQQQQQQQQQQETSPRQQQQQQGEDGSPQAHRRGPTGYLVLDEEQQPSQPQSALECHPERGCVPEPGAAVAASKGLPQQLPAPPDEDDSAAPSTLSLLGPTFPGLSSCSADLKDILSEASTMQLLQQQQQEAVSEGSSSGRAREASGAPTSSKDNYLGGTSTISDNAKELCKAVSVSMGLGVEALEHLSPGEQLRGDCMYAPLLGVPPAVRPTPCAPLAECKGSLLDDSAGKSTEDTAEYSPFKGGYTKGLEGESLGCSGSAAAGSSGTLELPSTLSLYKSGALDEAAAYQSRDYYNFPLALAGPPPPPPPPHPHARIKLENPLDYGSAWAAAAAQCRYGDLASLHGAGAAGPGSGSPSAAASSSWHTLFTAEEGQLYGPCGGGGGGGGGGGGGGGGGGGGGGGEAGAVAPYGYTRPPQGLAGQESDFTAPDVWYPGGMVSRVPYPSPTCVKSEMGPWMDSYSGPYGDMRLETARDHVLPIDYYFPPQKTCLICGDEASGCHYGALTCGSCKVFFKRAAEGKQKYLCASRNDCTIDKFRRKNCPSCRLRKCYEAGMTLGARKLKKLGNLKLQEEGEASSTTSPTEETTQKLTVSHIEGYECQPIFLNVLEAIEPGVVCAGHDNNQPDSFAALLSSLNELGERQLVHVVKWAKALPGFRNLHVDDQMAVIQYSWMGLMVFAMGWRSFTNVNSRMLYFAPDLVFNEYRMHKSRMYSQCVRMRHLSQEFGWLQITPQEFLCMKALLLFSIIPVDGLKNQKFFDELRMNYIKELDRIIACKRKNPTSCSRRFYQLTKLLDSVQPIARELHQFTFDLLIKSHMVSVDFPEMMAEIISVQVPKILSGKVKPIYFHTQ

Test [10] can be described thus: qHTS assay to identify small molecule HDAC inhibitors (AID 1259364). Further: potency means the concentration at half of the fitted maximal effect.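 Further: wild-type HCT-116 cells with endogenous class I/II HDAC activity; nearly all actives have a fitted effect of over 45% in size.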 On activity change, negative = inhibition: top concentration of the series differs between compounds. In outline:
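After a 2 hr compound incubation (37C, 5% CO2), HCT-116 cells seeded at 1,500/well the day before received HDAC-Glo reagent; signal read as luminescence after 30 min at room temperature.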

Test [11] is described as follows: qHTS assay to identify small molecule HDAC inhibitors - cell viability counter screen (AID 1259365). The essentials: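 Counter screen in wild-type HCT-116 cells: compounds dissolved in DMSO are pin-transferred onto overnight-plated cells and left 2hr at 37C. ATP-based CellTiter-Glo luminescence then measures viable cells.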
The nature of test [12]: qHTS assay to identify small molecule agonists of the sonic hedgehog signaling (Shh) pathway (AID 1259368; calls by dose curve;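 further: NIH/3T3-derived 3T3Gli1-Luc cells carrying a stable Gli1-driven firefly luciferase reporter; series mostly up to about 92 µM; nearly all actives have a fitted effect of over 15% in size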). In outline:
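Stable NIH/3T3 Gli1-Luc reporter clone; 24 hr cpd exposure after a 4 hr settling period; luminescence endpoint.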

Test [13] can be described thus: qHTS assay to identify small molecule antagonists of the sonic hedgehog signaling (Shh) pathway (AID 1259369; calls by dose curve; further: nearly all actives have a fitted effect of over 45% in size; further: potency means the concentration at half of the fitted maximal effect). The essentials:
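Gli1 transcriptional reporter (firefly Luc) in NIH/3T3 background, conditioned-medium activated. 24hr exposure, luminescence endpoint.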

Test [14] can be described thus: A CellTox Green Cytotoxicity Assay to monitor cytotoxicity in HepG2 cells - 32 hour (AID 1224883). Further: nearly all actives have a fitted effect of over 50% in size. Further: potency means the concentration at half of the fitted maximal effect. In outline: (§3)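 Fluorescent DNA-binding dye, 600 HepG2 cells/well, 5 h preincubation then compound in DMSO; same plates read at 0–40 h, 37 C.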
The nature of test [15]: A CellTox Green Cytotoxicity Assay to monitor cytotoxicity in HepG2 cells - 8 hour (AID 1224890). Further: nearly all actives have a fitted effect of over 45% in size. Further: potency means the concentration at half of the fitted maximal effect. The essentials:
as §3

In test [16] the target is Estrogen receptor (Homo sapiens) (UniProt P03372). The experiment in a line: qHTS assay to identify small molecule antagonists of the estrogen receptor alpha (ER-alpha) signaling pathway using the BG1 cell line in the presence of 0.1 nM 17-beta-estradiol (AID 1259244). Further: nearly all actives have a fitted effect of over 50% in size. In outline:
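Seeding of stripped-serum-adapted VM7Luc4E2 cells, 24 h attachment, compound transfer, then 0.1 nM final 17beta-estradiol; after 22 h incubation, ONE-Glo reagent and luminescence reading.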

Test [17] in a line: qHTS assay to identify small molecule agonists of the sonic hedgehog signaling (Shh) pathway - cell viability counter screen (AID 1259366). Further: nearly all actives have a fitted effect of over 50% in size. Further: potency means the concentration at half of the fitted maximal effect. In outline:
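Cells are plated at 2,000 per well and left 4hr at 37C, 5% CO2 before compound addition. After 23hr of treatment, CellTiter-Fluor reagent is added for 1hr at 37C and fluorescence is measured.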

Test [18] in a line: qHTS assay to identify small molecule phospholipidosis (PLD) inducers (AID 1259344; active means well fitted curve in the direction sought with a large enough effect; an effect the other way counts as inactive or inconclusive). In outline:
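Accumulated phospholipid, stained red by LipidTOX during 24 h compound treatment of HepG2 cells at 37 C, is quantified from images as pit number and intensity, normalised per cell using Hoechst-stained nuclei.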

Test [19] can be described thus: qHTS assay to identify small molecule antagonists of the sonic hedgehog signaling (Shh) pathway - cell viability counter screen (AID 1259367). Further: nearly all actives have a fitted effect of over 55% in size. The essentials:
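CellTiter-Fluor signal in conditioned medium-stimulated 3T3 Gli1-Luc cells, 23 hr compound exposure, 37C.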
On the % scale 0 is the no-effect control and ±100 the full control effect.

Sequence of Estrogen receptor (Homo sapiens) (P03372 whole entry, looked up): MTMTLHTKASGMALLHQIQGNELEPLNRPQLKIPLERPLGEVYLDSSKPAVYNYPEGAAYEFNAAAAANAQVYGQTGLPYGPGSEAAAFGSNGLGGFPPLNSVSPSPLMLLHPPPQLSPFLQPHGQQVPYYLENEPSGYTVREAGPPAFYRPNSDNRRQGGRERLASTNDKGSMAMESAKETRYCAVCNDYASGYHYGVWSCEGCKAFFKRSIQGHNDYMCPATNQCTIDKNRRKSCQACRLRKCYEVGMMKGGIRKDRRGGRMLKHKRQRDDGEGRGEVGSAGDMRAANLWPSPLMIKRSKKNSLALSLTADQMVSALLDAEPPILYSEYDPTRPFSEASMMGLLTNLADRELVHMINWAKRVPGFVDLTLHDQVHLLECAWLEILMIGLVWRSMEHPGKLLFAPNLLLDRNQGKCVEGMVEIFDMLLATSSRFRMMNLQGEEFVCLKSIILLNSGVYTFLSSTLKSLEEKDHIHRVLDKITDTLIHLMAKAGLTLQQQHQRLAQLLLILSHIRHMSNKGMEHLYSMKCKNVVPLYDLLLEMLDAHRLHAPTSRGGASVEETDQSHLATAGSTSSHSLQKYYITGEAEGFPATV

As to `CC(C)=CCNc1ncnc2c1ncn2[C@@H]1O[C@H](CO)[C@@H](O)[C@H]1O`, the Potency entry in test [1], in test [2], in test [3], in test [4], in test [5] and in test [6] was “inactive” in each case. Also, the Potency entry in test [7], in test [8], in test [9], in test [10], in [11] and in test [12] was “inactive” each time. For the same compound, in [13], the Potency is 2.98 µM (active).

On to `O=C(O)c1cc(N=Nc2ccc([N+](=O)[O-])cc2)ccc1O`, for which the Potency result in test [14], in test [2], in test [3], in [4], in [5] and in [6] was “inactive” in each case. Also, the Potency result in test [15], in test [16], in test [11], in test [12] and in test [13] was “inactive” each time. Besides, the results for the Potency in test [10] and in [17] were 0.848 µM (active) and 26.8 µM (active), respectively.

In the case of `COc1cc2nc(N3CCN(C(=O)c4ccco4)CC3)nc(N)c2cc1OC`, the Potency in test [14] is 10.4 µM (active). Further, the cytotoxicity increase in test [1] is -2.23% [at 15.8 µM]. Further, the activity change, negative = cytotoxicity in test [3] was -15.4% [at 15.8 µM]; in [4] it was -21.9% [at 15.8 µM]; in test [7], 2.36% [at 19 µM]; in [11] it was -0.972% [at 19 µM]. For the same compound, the activity change in [5] is 1.13% [at 15.8 µM, stronger effect = higher value]; in test [12], -4.98% [at 18.9 µM, stronger effect = higher value]. The activity change, negative = inhibition in [16] is -15.5% [at 19 µM]. Besides, the Potency result in test [18] is “inactive”. In addition, the viability change, negative = cytotoxic in test [19] is -24.8% [at 19 µM].

Consider `CN(C)[C@@H](CCOc1cccc2ccccc12)c1ccccc1`, for which the Potency result in test [1], in test [6], in test [7], in test [16], in test [10] and in test [11] was “inactive” each time. In addition, in test [12], the Potency entry is “inactive”. Also, the Potency in test [9] was 26.6 µM (active); in test [13] it was 29.8 µM (active).

On to `[Cu+]`, for which the Potency result in test [14], in test [1], in [4], in [5], in [6] and in [15] was “inactive” each time. The Potency entry in [7], in test [8], in test [16], in test [10], in [11] and in [17] was “inactive” each time. Moreover, the Potency entry in test [19], in [12] and in [13] was “inactive” throughout.

Turning to `CC1=Nc2ccccc2C1(C)C`, the Potency in test [14] is 43.7 µM (active). Besides, the Potency entry in test [1], in test [2], in [3], in test [4], in [5] and in test [6] was “inactive” in each case. In addition, the Potency entry in test [7], in [8], in test [16], in test [10], in test [11] and in test [17] was “inactive” throughout. Further, the Potency result in [19], in [12] and in test [13] was “inactive” in each case.

As to `CC(C)(C)c1csc(-c2cc3cc(OCc4ccccc4CC(=O)O)ccc3o2)n1`, the Potency in test [14] was 54.9 µM (active). For the same compound, the Potency result in [1], in test [6], in test [7], in test [8], in test [16] and in test [10] was “inactive” each time. Moreover, the Potency result in [11], in test [17], in [19], in test [12] and in [13] was “inactive” each time.

For the compound `O=C(/C=C/c1ccccc1)OC/C=C/c1ccccc1`, the Potency result in [14], in test [3], in test [5], in test [6], in [15] and in test [7] was “inactive” each time. The Potency entry in test [8], in [9], in test [16], in test [10], in [11] and in test [19] was “inactive” throughout. The Potency result in [12] and in [13] was “inactive” each time.

Consider `CCCCN(CCCC)CC(O)c1cc(Cl)cc2c1-c1ccc(Cl)cc1/C2=C/c1ccc(Cl)cc1` (centres undefined), for which the Potency in test [14] is 23.9 µM (active); in test [15] it was 13.4 µM (active); in [17] it was 26.6 µM (active). The Potency result in [1], in [3], in test [4], in [5], in [8] and in [16] was “inactive” each time. The Potency entry in [10], in test [11] and in [12] was “inactive” in each case.

As to `CCOc1ccc2ccccc2c1C(=O)N[C@@H]1C(=O)N2[C@@H]1SC(C)(C)[C@@H]2C(=O)O`, the Potency entry in test [14], in test [1], in test [2], in test [3], in [4] and in test [5] was “inactive” each time. The Potency result in test [6], in [7], in test [8], in test [9], in test [16] and in test [18] was “inactive” each time. In addition, the Potency result in test [10], in test [11], in [17], in [19], in test [12] and in test [13] was “inactive” each time.

For `O=S(=O)(O)c1ccccc1/C=C/c1ccc(-c2ccc(/C=C/c3ccccc3S(=O)(=O)O)cc2)cc1`, the Potency entry in test [14], in [1], in test [2], in test [3], in test [4] and in test [5] was “inactive” each time. The Potency result in test [6], in [15], in test [8], in test [16], in test [10] and in test [11] was “inactive” in each case. The Potency result in test [12] and in [13] was “inactive” in each case.

As for `O=S(=O)(O)c1ccc(Nc2nc(Nc3ccc(/C=C/c4ccc(Nc5nc(Nc6ccc(S(=O)(=O)O)cc6)nc(N(CCO)CCO)n5)cc4S(=O)(=O)O)c(S(=O)(=O)O)c3)nc(N(CCO)CCO)n2)cc1`, the Potency result in test [14], in [1], in test [2], in test [3], in test [4] and in test [5] was “inactive” throughout. Besides, the Potency entry in [6], in test [15], in [8], in test [9], in test [16] and in [10] was “inactive” each time. Besides, the Potency result in test [11], in test [17], in test [19], in test [12] and in test [13] was “inactive” in each case.
